# The source made the active and inactive calls. The calls were made as follows: active = hit-call score of the fitted dose curve at least 0.9, where 1 is the maximum; inactive = score below 0.9.
# Experiment: APR_HepG2_NuclearSize_24hr: Apredica 24-hour HepG2 Assay for Nuclear Size (AID 2282907)
# Conditions: high-content imaging, actives raise or lower the signal
# Protocol: APR_HepG2_24hr is a cell-based, multiplexed-readout assay that uses HepG2, a human liver cell line, with measurements taken at 24 hours after chemical dosing in a 384-well plate.APR_HepG2_NuclearSize_24hr is one of 10 assay component(s) measured or calculated from the APR_HepG2_24hr assay. It is designed to make measurements of cell phenotype, a form of morphology reporter, as detected with fluorescence intensity signals by HCS Fluorescent Imaging technology.Data from the assay component APR_HepG2_NuclearSize_24hr was analyzed into 1 assay endpoint. This assay endpoint, APR_HepG2_NuclearSize_24hr, was analyzed with bidirectional fitting relative to DMSO as the negative control and baseline of activity. Using a type of morphology reporter, measures of all nuclear dna for gain or loss-of-signal activity can be used to understand the signaling at the nuclear-level. Furthermore, this assay endpoint can be referred to as a primary readout, because this assay has produced multiple assay endpoints where this one serves a signaling function. To generalize the intended target to other relatable targets, this assay endpoint is annotated to the cell morphology intended target family, where the subfamily is organelle conformation.
# Cells were treated with dimethyl sulfoxide (DMSO) as a solvent control at a final concentration of 0.5% v/v or with compounds in DMSO with a resulting final DMSO concentration of 0.5% v/v. Compound treatment was done at concentrations of 0.39, 0.78, 1.56, 3.12, 6.24, 12.5, 25, 50, 100, and 200 uM in duplicate on each plate. Cells were treated with compounds for 1, 24, or 72 hr. Carbonyl […] m-chloro-phenylhydrazone (CCCP) and taxol were used as positive controls for mitochondrial function and cytoskeletal stability, respectively; DMSO served as the negative control for this experiment. Cells were fixed by the direct addition of 50 uL formaldehyde in Hank's Balanced Salt Solution (HBSS) to a final concentration of 3.7%. After incubation in the fixation medium for 30 min at room temperature (293-298 K), cells were rinsed twice with HBSS and treated with cell permeabilization buffer (16 uL of 0.5% Triton X-100) for 10 min at room temperature (293-298 K) before labeling. For mitochondrial membrane potential and mitochondrial measurements, pre-fixed cells were incubated with 50 uL of MitoTracker Red CMXRos (Invitrogen) at a concentration of 250 nM for 30 min before fixation. In the remaining cases, post-fixed cells were labeled by incubation with a multiplexed mixture of primary antibodies in HBSS for 60 min at room temperature (293-298 K) to detect immunoreactivity of c-Jun (1:500), phospho-histone H3 (1:100), phospho-histone H2A.x (1:200), p53 (1:400), alpha-tubulin (1:200) and Hoechst 33342 (2 ug/mL). Cells were labeled for multiplexed imaging on two separate plates: a) Hoechst 33342, MitoTracker Red, phospho-histone H3, and alpha-tubulin, and b) Hoechst 33342, phospho-histone H2A.x, and c-Jun. A final rinse with HBSS (50 uL) was performed before analysis. The primary and secondary antibodies for the proteins were phospho-histone H3 (rabbit anti-phospho-histone H3 and FITC-donkey anti-rabbit IgG), phospho-histone H2A.x (mouse anti-phospho-histone H2A.x and FITC-donkey anti-mouse IgG), c-Jun (rabbit anti-phospho-c-Jun and Cy3-donkey anti-rabbit IgG), p53 (sheep anti-p53 and Cy5-donkey anti-sheep IgG), alpha-tubulin (mouse anti-alpha-tubulin and Cy5-donkey anti-mouse IgG). These antibodies are available as the CellCiphr HepG2 assay kit (Millipore).Digital images of each well were captured using a Cellomics ArrayScan VTI (Thermo Scientific Cellomics) (0.8 NA objective, 0.63x optical coupler, and XF-93 filter set) at 20x magnification. The images were acquired using the autofocus feature of the ArrayScan instrument, which entails the following steps. First, the camera focuses on channel 1 (Hoechst 33342), where nuclei are identified. Second, a Z offset of 1 um is used for capturing mitochondria (MitoTracker Red). […]
SMILES,outcome,AC50
CCN(CC)CCO,inactive,–
[As]#[In],inactive,–
Cc1ccc(N=C=O)cc1N=C=O,inactive,–
CNC(=O)Oc1cccc2c1OC(C)(C)C2,inactive,–
CCC[CH2][Sn]([Cl])([CH2]CCC)[CH2]CCC,inactive,–
CCCCOC(=O)c1ccccc1C(=O)OCc1ccccc1,inactive,–
C1=Cc2cccc3cccc1c23,inactive,–
Cc1cccc(N)c1N,inactive,–
Cn1cc(-c2ccccc2)c(=O)c(-c2cccc(C(F)(F)F)c2)c1,inactive,–
N#CC(Br)Br,inactive,–
N#CC(Br)(Br)C(N)=O,inactive,–
c1ccc2c(c1)oc1ccccc12,inactive,–
Cc1ccc([N+](=O)[O-])cc1,inactive,–
CC(C)(OOC(C)(C)c1ccccc1)c1ccccc1,inactive,–
CC(C)COC(=O)c1ccccc1C(=O)OCC(C)C,inactive,–
O=[N+]([O-])c1ccc(Oc2ccc(Cl)cc2Cl)cc1,inactive,–
CC(C)(C)OOC(C)(C)CCC(C)(C)OOC(C)(C)C,inactive,–
Cc1cc(N=Nc2ccccc2C)ccc1N,inactive,–
COP(=S)(OC)SCN1C(=O)c2ccccc2C1=O,inactive,–
[O-][Cl+]O,inactive,–

SMILES,outcome,AC50
CN(C)C(=O)Nc1ccc(Cl)cc1,inactive,–
CCOC(=O)[C@]1(c2ccccc2)Oc2ccccc2[C@@H]1N,inactive,–
CCN(CC)N=O,inactive,–
O=[N+]([O-])C(Br)(CO)CO,inactive,–
Nc1ccc([N+](=O)[O-])cc1,inactive,–
Clc1ccccc1Cl,inactive,–
C=CCc1ccc2c(c1)OCO2,inactive,–
Cc1ccc(N)cc1,inactive,–
Nc1ccc(Oc2ccc(N)cc2)cc1,inactive,–
CCCSC(=O)N(CCC)CCC,inactive,–
CCCCCOC(=O)c1ccccc1C(=O)OCCCCC,inactive,–
Nc1ccc(Cl)cc1N,inactive,–
O=C(Nc1ccccc1)c1ccccc1I,inactive,–
c1ccc2c(c1)-c1cccc3cccc-2c13,inactive,–
ClC1=C(Cl)C2(Cl)C3C(Cl)C=CC3C1(Cl)C2(Cl)Cl (stereo not given),–,101 µM (active)
CO[C@@H]1[C@H](OC(=O)NC(=O)CCl)CC[C@]2(CO2)[C@H]1[C@@]1(C)O[C@@H]1CC=C(C)C,inactive,–
Clc1ccc(C(c2ccc(Cl)cc2)C(Cl)(Cl)Cl)cc1,–,56.5 µM (active)
Nc1cc(Cl)cc(C(=O)O)c1Cl,inactive,–
CCNS(=O)(=O)C(F)(F)C(F)(F)C(F)(F)C(F)(F)C(F)(F)C(F)(F)C(F)(F)C(F)(F)F,inactive,–
Clc1ccc(Cl)c(Cl)c1,inactive,–

# Source: PubChem BioAssay (EPA / NIEHS)
